Holding throughout (experiment): NCI-60 one-dose screen, 48 h (100 = growth as untreated, 0 = no growth, -100 = all killed)
Common to all, as to conditions: 10 µM unless noted

Assay [1] has as its system EKVX NSCLC.
Assay [2] concerns SN12C renal.
Assay [3] has as its system UO-31 renal.
For assay [4], the system named is TK-10 renal.
Assay [5] deals with ACHN renal.
Assay [6] relates to CAKI-1 renal.
In assay [7] the test system is A498 renal.
The subject of assay [8] is CCRF-CEM leukemia.
The subject of assay [9] is MOLT-4 leukemia.

About 83,000 compounds went through this panel and 20% of them were active in at least one assay; those are over-represented in the sample as a whole.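 In brief: 96-well plates, 48 h treatment, single concentration, percent growth endpoint.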 Unmarked numbers belong to inactive results. Calls of active or inactive are those of the source. Rule for the calls: active = growth percent below 10; inactive = the rest.

For the compound `NC(N)=NCCCCCNc1noc(Cc2c[nH]c3cc(Br)ccc23)n1`, the growth in assay [1] was 69.6%; in assay [2] it was 44.7%; in [3], 80.2%; in assay [4] it was 75.4%; in assay [5] it was 92.6%; in [6], 82.4%. Further, the values for the growth in assay [7], in assay [8] and in assay [9] were 94%, 97.8% and 60.2%, respectively.

Take `CCN(CC)c1ccc(\C=N/N=C(N)/C(N)=N\N=C/c2ccc(N(CC)CC)cc2)cc1`: the growth in assay [1] is 104%; in [2], 105%; in [3], 82.9%; in assay [4], 113%; in assay [5], 96.4%; in assay [6], 88.9%. The growth is 102% in assay [7], 89% in assay [8] and 95.8% in [9].

With `O=C(Nc1nc2ccc(C(=O)N3CCN(/C=C/c4ccccc4)CC3)cc2s1)c1ccc(NCCc2ccccc2)c([N+](=O)[O-])c1`, the growth was 50.6% in assay [1]; 61.3% in [2]; 37.8% in assay [3]; 87.7% in assay [4]; 80.9% in assay [5]; 50.6% in assay [6]. In addition, the growth in assay [7] was 48.3%; in assay [8], 22.8%; in assay [9] it was 27.4%.

Turning to `CC1(C)COB(OCC(C)(C)COB2OCC(C)(C)CO2)OC1`, the growth in assay [1] is 104%; in [2] it was 104%; in [3], 87.7%; in assay [4], 102%; in assay [5], 108%; in assay [6], 102%. In addition, the growth in [7] is 100%; in assay [8], 101%; in assay [9] it was 108%.

As to `Nc1ncnc2c1C(c1ccc(Br)cc1)c1sc3c(F)cccc3c1O2` (configuration not stated), the growth was 69.3% in assay [1]; 104% in assay [2]; 64.2% in assay [3]; 119% in assay [4]; 93.7% in assay [5]; 79.4% in [6]. Further, the growth is 114% in [7], 97.8% in assay [8] and 101% in [9].

As for `COc1cc2c(cc1OC)C(C)N(S(N)(=O)=O)CC2` (configuration not stated), the growth was 107% in [1]; 88.7% in assay [2]; 81.9% in [3]; 103% in assay [4]; 102% in assay [5]; 101% in [6]. The growth in [7] was 102%; in [8], 80%; in assay [9] it was 91.8%.

For `CN(C)CCNC(=O)c1ccc(-c2nc3ccc4[nH]ncc4c3c3c2C2CCC3C2)cc1` (configuration not stated), the growth in [1] was 68.4%; in assay [2] it was 10.2%; in assay [3] it was 8.05% (active); in assay [4], 83%; in [5] it was 17.4%; in [6] it was 15.2%. In addition, the growth is -20.9% (active) in assay [7], 6.57% (active) in [8] and -8.33% (active) in [9].

Regarding `CS(=O)(=O)Nc1cc(-c2ccc3ncnc(Nc4ccc5c(cnn5Cc5cccc(F)c5)c4)c3c2)cnc1Cl`, the growth in [1] was 4.57% (active); in assay [2] it was 3.84% (active); in assay [3], 15.7%; in assay [4], -15.9% (active); in [5], 18.4%; in [6], -27.9% (active). Moreover, the growth is -48.7% (active) in assay [7], 12.7% in assay [8] and -10% (active) in [9].

For `CC(C)(Sc1cc(C(C)(C)C)c(O)c(C(C)(C)C)c1)Sc1cc(C(C)(C)C)c(OC(=O)CCCC(=O)O)c(C(C)(C)C)c1`, the growth in [1] is 53.5%; in [2], 41.4%; in assay [3], 38%; in [4] it was 74.2%; in assay [5] it was 47%; in assay [6], 59%. Besides, the growth in assay [7] is 60.2%; in [8], 43.5%; in assay [9], 36.9%.

For `CCOC(=O)c1c(NC(=O)c2ccc(Cl)cc2)sc2c(CN(C)C)c(O)ccc12`, the growth was 93.8% in assay [1]; 83.6% in assay [2]; 67.5% in assay [3]; 108% in assay [4]; 50.7% in [5]; 67.2% in assay [6]. The figures for the growth in assay [7], in [8] and in assay [9] were 76.3%, 62.6% and 59.5%, respectively.

`CCCn1cc2c(=O)nc3sc(Cc4ccccc4)c(C)n3c2n1`: the growth in assay [1] is 104%; in [2] it was 104%; in [3] it was 78.5%; in assay [4], 92.9%; in assay [5] it was 109%; in assay [6] it was 87.7%. For the same compound, the growth was 100% in assay [7], 92.3% in assay [8] and 78% in assay [9].

Turning to `Cc1ccc(Nc2cc(N)nc(N)n2)cc1Cl`, the growth in [1] was 67.7%; in assay [2], 104%; in [3] it was 83.4%; in assay [4], 111%; in [5], 101%; in [6], 81.6%. Besides, the growth was 101% in assay [7], 96.6% in assay [8] and 93.7% in assay [9].

Regarding `COc1ccc2c(c1OC)CO[C@@H]2[C@H]1c2c(cc3c(c2OC)OCO3)CCN1S(=O)(=O)c1cn(C)cn1`, the growth in assay [1] is 45.6%; in assay [2] it was 41.1%; in [3], 46.2%; in assay [4] it was 54.1%; in assay [5] it was 36.6%; in assay [6] it was 31.7%. For the same compound, the figures for the growth in assay [7], in assay [8] and in assay [9] were -21.3% (active), 21.4% and 27.4%, respectively.

Values taken from PubChem BioAssay (NCI).
